Source: PubChem BioAssay (National Center for Advancing Translational Sciences (NCATS))
pAkt inh = Akt phosphorylation inhibition; Neuro2A IGF-stimulated pAkt S473 HTRF, 20 min; hits give low values; 360,000 tested, 0.32% active; activity change, % for hits at 50 µM; in the data active = activity change below about -80%; inconclusive = mostly about -51% to -80%; also: % is scaled to controls: 0 for no effect and ±100 for the full control effect
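Single-point screen (50 µM final compound) in Neuro2A cells stimulated 20 min with 6 nM IGF at 37 deg C. After lysis, Ser473-phosphorylated Akt read by HTRF (ex 330 nm, em 615/665 nm) as the 665/615 ratio.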
gsp antag = antagonizes gsp, the McCune-Albright syndrome mutation; gsp-mutant cells, cAMP HTRF, 30 min; Potency, µM (doses to about 76.9 µM), for the others: top-dose activity change, negative = inhibition, hits mostly inhibitors; 340,000 tested, 0.4% active; calls by dose curve; cell line not stated here;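 also: intracellular cAMP measured with PDE inhibitor Ro 20-1724 present during compound exposure; potency is read from the fitted curve at half-maximal effect; % is scaled to controls: 0 for no effect and ±100 for the full control effect; nearly all actives have a fitted effect of over 65% in size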
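HTRF cAMP measurement after 30 min RT detection following 30 min, 37C compound treatment alongside […] (added as 300 uM solution) in G418-selected cells seeded at 2000/well and grown 16–24 h.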
RXFP1 agonist = agonists of human relaxin receptor RXFP1. Q9HBX9. HEK293T-RXFP1 cAMP TR-FRET, 30 min; response scale: percent of porcine relaxin response, buffer zero. Potency, µM (doses to about 57.5 µM), inactives show at the top dose activation, most hits filed as activators. 370,000 tested, 0.3% active; active = well fitted activation curve with a large enough effect; inconclusive = small, poorly fitted or top-dose-only effect; also: potency is read from the fitted curve at half-maximal effect; % is scaled to controls: 0 for no effect and ±100 for the full control effect; nearly all actives have a fitted effect of over 60% in size
Target sequence (Q9HBX9 whole entry, looked up): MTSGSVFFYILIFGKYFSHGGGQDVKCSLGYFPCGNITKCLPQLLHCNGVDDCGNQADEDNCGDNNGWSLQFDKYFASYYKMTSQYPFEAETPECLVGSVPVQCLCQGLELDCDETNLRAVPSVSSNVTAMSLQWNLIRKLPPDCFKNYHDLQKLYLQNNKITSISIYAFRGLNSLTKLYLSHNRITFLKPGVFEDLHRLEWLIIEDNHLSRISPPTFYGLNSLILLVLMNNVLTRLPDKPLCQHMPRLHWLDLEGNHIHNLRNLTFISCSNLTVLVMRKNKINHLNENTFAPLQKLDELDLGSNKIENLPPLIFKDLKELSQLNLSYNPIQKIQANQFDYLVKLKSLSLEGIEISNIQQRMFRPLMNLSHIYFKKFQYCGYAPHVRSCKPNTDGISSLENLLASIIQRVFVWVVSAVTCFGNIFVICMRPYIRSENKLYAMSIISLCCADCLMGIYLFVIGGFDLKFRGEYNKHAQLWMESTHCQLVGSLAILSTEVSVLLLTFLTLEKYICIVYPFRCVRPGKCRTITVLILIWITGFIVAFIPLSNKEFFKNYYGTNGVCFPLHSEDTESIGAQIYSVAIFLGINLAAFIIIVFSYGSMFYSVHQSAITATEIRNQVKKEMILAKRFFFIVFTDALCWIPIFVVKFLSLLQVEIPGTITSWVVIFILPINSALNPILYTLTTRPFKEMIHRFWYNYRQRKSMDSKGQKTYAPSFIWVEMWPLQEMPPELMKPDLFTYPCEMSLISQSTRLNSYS
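HEK293 cells stably expressing RXFP1, treated 30 min at 37C with compounds plus PDE4 inhibitor Ro 20174; cAMP measured by HTRF TR-FRET. Normalized to buffer and 29 nM porcine relaxin; EC50 by Hill fit.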
RXFP1 antagonist = antagonists of human relaxin receptor RXFP1; Q9HBX9; HEK293-RXFP1, relaxin-stimulated cAMP HTRF, 30 min; hits give low values; activity change, negative = inhibition, % at 57.5 µM; 350,000 tested, 0.59% active; AID 1259400;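 active = activity change of -60% or lower, but not beyond a set lower limit; inconclusive = change between -60% and -40%, or beyond the set limit; inactive = change above -40%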; also: % is scaled to controls: 0 for no effect and ±100 for the full control effect
gsp ag = gsp mutant agonism | 340,000 tested, 0.13% active | gsp mutant cells, cAMP HTRF, 30 min | Potency, µM (highest dose often 76.9 µM), without a hit: top-dose activation (cAMP increase), hits mostly activators; active = well fitted activation curve with a large enough effect; inconclusive = small, poorly fitted or top-dose-only effect, or another doubt; inactive = no such curve, though single readings can be large or run the other way; cell line not stated here;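 also: phosphodiesterase inhibitor Ro 20-1724 added with compounds to block cAMP breakdown; potency is read from the fitted curve at half-maximal effect; nearly all actives have a fitted effect of over 60% in size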
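Cells in DMEM/10% FBS with G418 were pretreated with compounds in DMSO plus […] (300 uM stock) for 30 min at 37C. cAMP was measured by HTRF (cAMP-d2 plus anti-cAMP antibody-K) after 30 min at room temperature.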
Numbers without * were called inactive; i = inactive; ? = inconclusive; . = no result given; [ ] = dose if it differs, or a comment. Hits are enriched below; roughly 1.2% of the tested compounds scored in any of these assays.

SMILES	pAkt inh	gsp antag	RXFP1 agonist	RXFP1 antagonist	gsp ag
CCC(=O)N1N=C(c2ccc(Cl)cc2)CC1c1ccco1 (configuration not stated)	i	-11.6%	-0.3%	-63.7*	4.6%[15.4 µM]
COC(=O)C(C)(C)ONC(=O)Nc1ccccc1Cl	i	-3.6%	0.3%	-64.6*	-2.3%
CCOCCCn1c(=N)c(C(=O)NCc2cccnc2)cc2c(=O)n3cc(C)ccc3nc21	.	.	9.3%	.	.
CCOC(=O)c1sc2ncnc(NCc3ccco3)c2c1C	-111.5%*	-6.7%	15.3%	-3.9	?
CSc1ccc(CN2CCc3c([nH]c4ccccc34)C2)cc1	i	9.4%	-0.4%	-34.0	6.6%[15.4 µM]
N=C1N=C(N)c2cc3ccccc3cc21	.	.	.	-80.4*	.
O=C(CSc1nccn1Cc1ccc(F)cc1)Nc1ccc2c(c1)OCCO2	.	.	-0.6%	15.1	.
Cc1ccc(-c2c(C)sc(NC(=O)C3C4CCC(O4)C3C(=O)O)c2C(=O)OC(C)C)cc1 (configuration not stated)	i	-11.0%	6.3%	-12.4	26.2%
CCC(=O)N1CCc2cc(Br)cc(S(=O)(=O)CCC(=O)Nc3ccc(Cl)cc3)c21	.	.	11.9%	-7.5	.
COc1ccc(/C=C2\Sc3ccc(C(=O)N4CCCC4)cc3N(C)C2=O)cc1OC	i	0.2%	2.9%	9.0	?
CCOCCCNC(=S)N1CCN(c2nc(-c3ccccc3)cs2)CC1	i	50.1µM*	1.5%	-0.4	-59.5%
CC(=O)/C=C/C=C1/C2CCC(C2)C1(C)C (configuration not stated)	.	.	.	-19.9	.
CCCN(CCC)C(=O)C(CCC(=O)OCCCN1CCN(CCOC(=O)Cc2c(C)n(C(=O)c3ccc(Cl)cc3)c3ccc(OC)cc23)CC1)NC(=O)c1ccccc1 (configuration not stated)	.	.	.	-25.0	.
On1cnnc1-c1ccccc1	-90.6%*	12.4%	-1.1%	-6.0	7.8%
Cc1ncc(N=Nc2ccc(F)cc2)c(-c2ccc(Cl)cc2)n1	-117.8%*	-10.4%	2.5%	-3.2	26.2%
COc1ccc(NC(=O)Cn2ccn(-c3ccc(F)c(F)c3)c(=O)c2=O)cc1Cl	.	.	1.0%	-11.8	.
Cc1ccc(CSc2nc3cccnc3n2Cc2ccc(C(=O)NCCc3cccs3)cc2)cc1	.	.	8.8%	-15.1	.
CCc1cccc(CC)c1NC(=O)CCS(=O)(=O)c1ccc2c(c1)CCN2C(C)=O	.	.	2.2%	.	.
CCCOC(=O)c1ccc(-c2c(C)noc2-c2ccc(OC)cc2O)o1	i	31.6µM*	0.0%	-19.4	5.1%
O=C1CC(c2ccc(F)cc2)Cc2nc(NCc3ccco3)ncc21 (configuration not stated)	-83.7%*	37.1%	?	4.7	?
Cc1cc(C)cc(N(CC(=O)NCc2ccco2)C(=O)c2snc(C(N)=O)c2N)c1	i	-12.3%	-1.0%	-60.2*	-63.2%
Cc1cccc(NS(=O)(=O)c2ccc3oc(=O)c4ncn(C)c4c3c2)c1C	.	.	3.2%	9.8	.
O=C(COC(=O)C1COc2ccccc2O1)NC1CCCCC1 (configuration not stated)	i	-3.1%	.	-0.9	13.7%[15.4 µM]
Cn1c(=O)c2sccc2n2c(CCCC(=O)NCCc3ccc(S(N)(=O)=O)cc3)nnc12	i	2.1%	28.2µM*	19.6	51.6%[15.4 µM]
CCOC(=O)CC(NC(=O)CCc1c(C)nc2cc(-c3ccccc3)nn2c1C)c1ccc(C)cc1 (configuration not stated)	.	.	0.1%	.	.
SMILES	pAkt inh	gsp antag	RXFP1 agonist	RXFP1 antagonist	gsp ag
CCN(CC)CCCNC(=S)N1CCN(c2nc(-c3ccccc3)cs2)CC1	i	13.6%	1.5%	-7.5	5.9%
CCC(C)NC(=O)CSc1nc2cc3c(cc2c(=O)n1CCCCCC(=O)NCc1ccc(OC)cc1)OCO3 (configuration not stated)	.	.	3.7%	-12.7	.
O=C(Nc1ccc(Br)cc1F)c1ccc2c(c1)N(Cc1ccccc1)C(=O)CS2=O (configuration not stated)	i	?	-0.7%	-71.9*	-13.7%
CC1CCN(S(=O)(=O)c2ccc3c(c2)CCN3)CC1	.	.	-1.1%	6.6	.
CC(C)(C)OC(=O)CNC(=O)c1[nH]cnc1C(=O)NCCCCCNC(=O)OC(C)(C)C	i	35.5µM*	0.8%	.	-1.9%
Cc1ccc(NC(=O)c2cc(S(=O)(=O)N3CCc4ccccc43)cn2C)c(Cl)c1	.	.	1.5%	0.8	.
O=C1N=c2ccccc2=C1c1sc(Nc2ccc(O)cc2)nc1O	i	-6.0%	-2.4%	-80.8*	-6.3%[15.4 µM]
CC(C)c1ccc(N(C(=O)c2snc(C(N)=O)c2N)C(C(=O)NCC2CCCO2)c2ccc(N(C)C)cc2)cc1 (configuration not stated)	i	?	?	-74.4*	-1.0%[15.4 µM]
CCOC(=O)Cc1ccc(NC(=O)N2CC(C)Oc3ccc(Cl)cc32)cc1 (configuration not stated)	.	.	1.8%	-25.9	.
O/C(=C\c1nc2ccccc2nc1/C=C(\O)c1ccccc1)c1ccccc1	i	0.1%	3.9%	-111.6*	26.4%
Cc1ccc(C(C)C)c(OCc2ccc(C(=O)N/N=C/c3ccc(C(=O)O)cc3)cc2)c1	i	-28.0%	0.0%	-68.5*	9.5%
CC(C)(C)n1nnnc1C(c1ccccn1)N1CCN(C(c2ccccc2)c2ccccc2)CC1 (configuration not stated)	i	13.2%	0.1%	10.2	11.0%
COc1cc2c(cc1OC)n(CC(=O)c1cc(C)ccc1C)c(=O)n1nc(CCn3nc(C)cc3C)nc21	.	.	7.3%	-8.2	.
O=C(Nc1cccc(F)c1)Nc1cccc(Cl)c1	i	-18.4%	0.1%	-3.6	-19.1%
CCc1ccc(-c2nc(CN3CCC(C(=O)NCCN(CC)c4ccccc4)CC3)c(C)o2)cc1	i	18.4%	-2.8%	-6.7	-50.5%
COC(=O)c1cc(NC(=O)Nc2cccc(Cl)c2)ccc1Cl	i	25.1µM*	0.6%	4.7	-4.3%
Cc1oc(-c2ccccc2)nc1CNC(=O)Nc1ccccc1	.	.	1.3%	-9.5	.
COc1ccc(S(=O)(=O)Nc2cc3c(cc2NCc2ccccc2)n(C)c(=O)n3C)cc1	.	.	28.2µM*	4.1	.
Cc1ccc(Nc2c3c(nc4nncn24)CCC3)c(C)c1	.	.	-1.3%	-1.7	.
COc1ccc(-c2nc(C)ncc2N=Nc2ccccc2)cc1	-114.2%*	-25.0%	-0.8%	6.2	-31.9%
COc1ccc(C(=O)Nc2ccccc2-c2nc3ccccc3s2)c(OC)c1	.	.	16.4%	-1.6	.
Cn1c(C(=O)NCc2cccnc2)cc2sccc21	-83.2%*	-2.2%	0.8%	-6.3	-31.8%
O=C(O)c1cn(C2CC2)c2cc(Cl)c(F)cc2c1=O	.	.	.	-12.7	.
C=CCN1C(=O)/C(=C/c2ccc(OC(C)=O)c(OCC)c2[N+](=O)[O-])SC1=S	i	25.1µM*	1.8%	-12.1	-119.4%
Cn1cccc1-c1cc(C(=O)N/N=C/c2cc(Br)ccc2O)[nH]n1	i	?	28.1%	-61.5*	30.4%
N#CC1(c2ccc(F)cc2)CCC(=O)CC1	.	.	.	-8.6	.
CC(NC(=O)c1ccc(S(=O)(=O)N(C)C)cc1)c1ccccc1 (configuration not stated)	-89.6%*	-4.3%	-0.1%	-3.6	4.4%
